# Assay results published in PubChem BioAssay (NCATS).
# “And” between values parts separate entries of the source, which are not always exact repeats. Identical values can stand only once. Records with an inconclusive call do not appear. Values without a mark were called inactive. The source made the active and inactive calls. The call rests on the fitted dose curve; in most records, active means well fitted curve in the direction sought with a large enough effect; inconclusive means small, poorly fitted or top-dose-only effect, or another doubt; inactive means no such curve, though single readings can be large; an effect the other way counts as inactive or inconclusive.
# Legend:
# CRL-7250 = normal cell line; test: Cytotoxic Profiling of Annotated Libraries Using Quantitative High-Throughput Screening (AID 1296008); conditions: Five cell lines viability, CellTiter-Glo ATP luminescence, 48-72 h; max response: active compounds read low; further: nearly all actives have a fitted effect of over 60% in size; further: potency means the concentration at half of the fitted maximal effect
# In short: (§1)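 Compounds were pin-transferred onto cells and incubated 48 or 72 hr at 37 degree Celsius, 95% humidity. CellTiter-Glo was added, plates sat 10 min at room temperature, then ATP-coupled luminescence was imaged as the viability read-out.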
# HaCat [1] = test: as above; conditions: Five cell lines viability, CellTiter-Glo ATP luminescence, 48-72 h; max response: active compounds read low
# In short: as §1
# KB-3-1 = test: as above; conditions: Five cell lines viability, CellTiter-Glo ATP luminescence, 48-72 h; max response: active compounds read low
# In short: as §1
# NIH3T3 [2] = test: as above; conditions: Five cell lines viability, CellTiter-Glo ATP luminescence, 48-72 h; max response: active compounds read low
# In short: as §1
# HACAT [3] = test: qHTS assay to identify novel small-molecules to repurpose for Merkel cell carcinoma treatment (AID 1296009); conditions: MCC and control cell lines, CellTiter-Glo viability, 72 h; at 44.8 µM (top of the series) unless noted; further: nearly all actives have a fitted effect of over 60% in size; further: potency means the concentration at half of the fitted maximal effect
# In short: (§2)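 Luminescence from CellTiter-Glo, read 10 min after addition at room temperature, reported viability following a 72 hr, 37 degree celsius treatment with NPC or MIPE compounds in titration; values normalized to plate controls.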
# MCC-13 = test: as above; conditions: MCC and control cell lines, CellTiter-Glo viability, 72 h; series mostly up to 46 µM
# In short: as §2
# MCC-26 = test: as above; conditions: MCC and control cell lines, CellTiter-Glo viability, 72 h; series mostly up to 46 µM
# In short: as §2
# MKL-1 = test: as above; conditions: MCC and control cell lines, CellTiter-Glo viability, 72 h; series mostly up to 46 µM
# In short: as §2
# MKL-2 = test: as above; conditions: MCC and control cell lines, CellTiter-Glo viability, 72 h; series mostly up to 46 µM
# In short: as §2
# NIH3T3 [4] = test: as above; conditions: MCC and control cell lines, CellTiter-Glo viability, 72 h; series mostly up to 44.8 µM
# In short: as §2
# UISO = test: as above; conditions: MCC and control cell lines, CellTiter-Glo viability, 72 h; series mostly up to 46 µM
# In short: as §2
# WaGa = test: as above; conditions: MCC and control cell lines, CellTiter-Glo viability, 72 h; series mostly up to 46 µM
# In short: as §2
# C33A = test: Primary qHTS to identify gynecologic anti-cancer compounds using libraries of approved drugs and bioactive compounds (AID 1345084); conditions: Gynecologic cancer cell panel viability, ATPlite luminescence, 48 h; series mostly up to 57.5 µM; further: nearly all actives have a fitted effect of over 55% in size
# In short: (§3)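 Cells, 1,000 per well, were allowed to settle for 16 h at 37 C before compound addition. Five concentrations were tested for 48 h, and viability was read by ATPlite luminescence after 15 min at room temperature.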
# CAOV3 = test: as above; conditions: Gynecologic cancer cell panel viability, ATPlite luminescence, 48 h; series mostly up to 57.5 µM
# In short: as §3
# CASKI = test: as above; conditions: Gynecologic cancer cell panel viability, ATPlite luminescence, 48 h; series mostly up to 57.5 µM
# In short: as §3
# HEK293 = test: Cytotoxic Profiling of Annotated Libraries Using Quantitative High-Throughput Screening (AID 1296008); conditions: Five cell lines viability, CellTiter-Glo ATP luminescence, 48-72 h; max response: active compounds read low; further: nearly all actives have a fitted effect of over 60% in size; further: potency means the concentration at half of the fitted maximal effect
# In short: as §1
# On the % scale 0 is the no-effect control and ±100 the full control effect.
smiles,measurement,setting,value
CN[C@@H](C)[C@H]1[C@H](O)C[C@@]2(C)[C@@H]3CC[C@H]4C(C)(C)[C@@H](NC)CC[C@@]45C[C@@]35CC[C@]12C,max response,CRL-7250,-4.48% and 3.02%
same,max response,HaCat [1],-3.67%
same,outcome,HaCat [1],inactive
same,max response,KB-3-1,4.02%
same,outcome,KB-3-1,inactive
same,outcome,NIH3T3 [2],inactive
same,outcome,HACAT [3],inactive [at 9.27 µM]
same,Potency,MCC-13,inactive
same,Potency,MCC-26,inactive
same,Potency,MKL-1,inactive
same,Potency,MKL-2,inactive
same,Potency,NIH3T3 [4],inactive
same,Potency,UISO,inactive
same,Potency,WaGa,inactive
same,"activity change, negative = cytotoxicity",C33A,14.9% [at 11.6 µM]
same,"activity change, negative = cytotoxicity",CAOV3,7.65% [at 11.6 µM]
same,"activity change, negative = cytotoxicity",CASKI,1.7% [at 11.6 µM]
CN1CC(=O)NC1=NC(=O)Nc1cccc(Cl)c1,max response,CRL-7250,-9.31%
same,max response,HEK293,-3.54%
same,max response,KB-3-1,5.76%
same,max response,NIH3T3 [2],-5.12%
same,Potency,MCC-13,inactive
same,Potency,MCC-26,inactive
same,Potency,UISO,inactive
same,Potency,WaGa,inactive
CCC=CC[C@H]1C(=O)CC[C@@H]1CC(=O)OC,max response,CRL-7250,-0.832%
same,max response,HEK293,3.57%
same,outcome,HaCat [1],inactive
same,outcome,KB-3-1,inactive
same,outcome,HACAT [3],inactive
same,Potency,MCC-13,inactive
same,Potency,MCC-26,inactive
same,Potency,MKL-1,inactive
same,Potency,MKL-2,inactive
same,Potency,UISO,inactive
same,Potency,WaGa,inactive
COc1cc2nccc(Oc3ccc(NC(=O)Nc4cc(C)on4)c(Cl)c3)c2cc1OC,Potency,CRL-7250,14800 nM (active)
same,Potency,HEK293,13.2 µM (active)
same,Potency,KB-3-1,18700 nM (active)
same,Potency,NIH3T3 [2],9.35 µM (active) and 3.66 µM (active)
same,Potency,WaGa,23500 nM (active)
Cc1ccc(NC(=O)c2ccc(CN3CCN(C)CC3)cc2)cc1Nc1nc(-c2cccnc2)cs1,max response,CRL-7250,-52.7%
same,Potency,HEK293,8.33 µM (active)
same,max response,HaCat [1],-8.86%
same,max response,KB-3-1,-13.9%
same,Potency,MCC-13,inactive
same,Potency,MCC-26,inactive
same,Potency,MKL-1,inactive
Cc1cnc(CNC(=O)c2c(=O)c3ccc(N4CCCN(C)CC4)nc3n3c2sc2ccccc23)cn1,max response,CRL-7250,-36.5% and -21.3%
same,Potency,HEK293,0.0512 µM (active)
same,max response,HaCat [1],-24.1%
same,Potency,MCC-13,inactive
same,Potency,MCC-26,inactive
same,Potency,MKL-1,inactive
same,Potency,MKL-2,inactive
same,"activity change, negative = cytotoxicity",C33A,-22% [at 11.6 µM]
same,"activity change, negative = cytotoxicity",CAOV3,-1.16% [at 11.6 µM]
same,"activity change, negative = cytotoxicity",CASKI,-0.786% [at 11.6 µM]
C[C@H]1O[C@@H](n2cc(F)c(=O)[nH]c2=O)[C@H](O)[C@H]1O,max response,CRL-7250,-14.8%
same,Potency,HEK293,13.2 µM (active)
same,max response,HaCat [1],-27.2%
same,max response,KB-3-1,-15.3%
same,Potency,MCC-13,inactive
same,Potency,MCC-26,inactive
same,Potency,MKL-1,inactive
same,Potency,MKL-2,inactive
CCNC(=O)Nc1ccc(Oc2ncnc(N)c2C=NOC)cc1Cl,outcome,CRL-7250,inactive
same,max response,HEK293,-3.24%
same,outcome,HaCat [1],inactive
same,max response,NIH3T3 [2],4.69%
same,outcome,HACAT [3],inactive
same,Potency,MCC-13,inactive
same,Potency,MCC-26,inactive
same,Potency,MKL-1,inactive
same,Potency,MKL-2,inactive
same,Potency,UISO,inactive
same,Potency,WaGa,inactive
CCC(=O)N1CCN(c2ccc(-n3c(=O)ccc4cnc5ccc(-c6cnc7ccccc7c6)cc5c43)cc2C(F)(F)F)CC1,Potency,CRL-7250,84.1 nM (active)
same,Potency,HEK293,14.8 nM (active) and 53.1 nM (active)
same,Potency,HaCat [1],1.05 µM (active) and 668 nM (active)
same,Potency,NIH3T3 [2],33.2 nM (active) and 237 nM (active)
same,Potency,MKL-2,inactive
same,Potency,UISO,46.9 nM (active)
same,Potency,WaGa,inactive
same,"activity change, negative = cytotoxicity",CAOV3,-22.6% [at 11.6 µM]
O=C(NC[C@H](O)CO)c1ccncc1Nc1ccc(I)cc1F,Potency,CRL-7250,16600 nM (active)
same,max response,HEK293,-10.7%
same,outcome,KB-3-1,inactive
same,Potency,NIH3T3 [2],8.33 µM (active)
same,Potency,MCC-26,inactive
same,Potency,MKL-2,6620 nM (active)
same,Potency,UISO,inactive
same,Potency,WaGa,inactive
CC1(C)CC(=O)c2c(C(F)(F)F)nn(-c3ccc(C(N)=O)c(NC4CCC(O)CC4)c3)c2C1 (stereo not drawn),Potency,CRL-7250,259 nM (active)
same,Potency,HEK293,52.6 nM (active) and 58 nM (active)
same,Potency,HaCat [1],132 nM (active) and 231 nM (active)
same,Potency,KB-3-1,105 nM (active)
same,Potency,NIH3T3 [2],235 nM (active) and 184 nM (active)
same,Potency,UISO,166 nM (active)
CCNC(=O)c1noc(-c2cc(C(C)C)c(O)cc2O)c1-c1ccc(CN2CCOCC2)cc1,Potency,CRL-7250,83.3 nM (active)
same,Potency,HEK293,46.9 nM (active) and 9.2 nM (active)
same,Potency,HaCat [1],469 nM (active) and 41.1 nM (active)
same,Potency,NIH3T3 [2],264 nM (active) and 51.7 nM (active)
same,Potency,MCC-13,209 nM (active)
same,Potency,MKL-2,inactive
same,Potency,UISO,166 nM (active)
same,Potency,CAOV3,inactive
C=CC(=O)Nc1cccc(Sc2nc(Nc3ccc(N4CCN(C)CC4)cc3)ncc2Cl)c1,Potency,CRL-7250,33200 nM (active)
same,Potency,HaCat [1],5.8 µM (active)
Nc1nc(Cl)nc2c1ncn2[C@@H]1O[C@H](CO)[C@@H](O)[C@H]1F,Potency,CRL-7250,1660 nM (active)
same,Potency,HEK293,0.469 µM (active)
same,Potency,HaCat [1],0.0743 µM (active)
same,Potency,NIH3T3 [2],0.166 µM (active)
same,Potency,MCC-26,590 nM (active)
same,Potency,MKL-1,13.2 nM (active)
same,Potency,WaGa,inactive
COc1ccc(-c2cc3nccn3c(Nc3ncccc3C(N)=O)n2)cc1OC,Potency,CRL-7250,2090 nM (active)
same,Potency,HEK293,1.48 µM (active) and 5.8 µM (active)
same,max response,HaCat [1],-23.8%
same,max response,KB-3-1,-9.74%
same,Potency,MCC-13,inactive
same,Potency,MCC-26,inactive
same,Potency,MKL-1,inactive
same,Potency,MKL-2,inactive
same,Potency,WaGa,inactive
same,Potency,C33A,inactive
same,Potency,CAOV3,inactive
same,Potency,CASKI,inactive
